Compounds with a hit are over-represented: about 2.1% of the library has one in this group of screens.
Abeta yeast res: restores growth of yeast expressing A-beta42 peptide | yeast expressing A-beta42, growth rescue, OD600, 48 h; response scale: 0% DMSO, 100% iron-clioquinol control | Potency, µM (series often up to 46.1 µM), hits mostly activators | 0.063% of 410,000 active; note: nearly all actives have a fitted effect of over 55% in size
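Growth rescue measured by 600 nm absorbance after 48 h yeast culture at 30 C with compound. Values normalized between DMSO and an equimolar ferric chloride plus clioquinol control.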
aSyn yeast inh: inhibitors of alpha-synuclein toxicity in yeast; Yeast expressing alpha-synuclein, growth rescue, BacTiter-Glo, 24 h; Potency, µM (series often up to 46.1 µM), usual class: activators; 0.14% of 370,000 active; note: nearly all actives have a fitted effect of over 65% in size
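Readout is rescue of growth in alpha-synuclein-expressing yeast, so inhibitors of toxicity appear as activators. Growth after 24 hr at 30 deg C in galactose medium is quantified by luminescence.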
TDP43 rescue: TDP-43 toxicity inhibition in yeast. AID 652104. 1.8% of 410,000 active. TDP-43 expressing yeast growth rescue, BacTiter-Glo, 24 h. Potency, µM (titrated, usually from 46.1 µM), actives largely listed as activators; note: nearly all actives have a fitted effect of over 50% in size
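Readout is BacTiter-Glo luminescence of cell growth, so inhibitors register as activators. TDP-43-expressing yeast at OD600=0.02 in galactose medium, after raffinose pregrowth to mid-log, were incubated with compound for 24 hr at 30 deg C.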
FUS yeast rescue: FUS proteinopathy suppression in yeast; S. cerevisiae FUS-expressing, growth rescue, OD600, 24 h; Potency, µM (highest dose often 76.6 µM), usual class: activators; 0.24% of 390,000 active; note: nearly all actives have a fitted effect of over 55% in size
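Toxicity suppression screen in FUS-yeast. Cells induced with 2% galactose, starting OD 0.005, treated 24hr at 30C with compounds at multiple final concentrations; growth by OD600.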
A number is an active result; - = inactive; ? = inconclusive; . = no result given; [ ] = remark or other dose. Calls come from the whole dose curve; as a rule, active = well fitted curve in the direction sought with a large enough effect; inconclusive = small, poorly fitted or top-dose-only effect, or another doubt; inactive = no such curve, though single readings can be large; an effect the other way counts as inactive or inconclusive.

SMILES	Abeta yeast res	aSyn yeast inh	TDP43 rescue	FUS yeast rescue
CCCCN(C)c1ncnc2c1cnn2-c1cccc(Cl)c1	-	.	12.6µM	-
CC(=O)Nc1ccc(C(CCCc2ccccc2)C2=CCCCC2)cc1 (stereo unspecified)	.	.	.	-
CCc1cccc(NC(=O)Cn2nc(-c3cc(C)ccc3C)ccc2=O)c1	?	.	28.2µM	?
CCCCOc1ccc(C(=O)NCC2(c3ccccc3)CCOCC2)cc1	-	-	15.8µM	?
Cc1cc(C)c2nc(NNC(=O)c3ccc(S(=O)(=O)N4CC(C)CC(C)C4)cc3)sc2c1 (stereo unspecified)	-	-	5.01µM	-
C=C1C=C(C(F)F)n2ncc(C(=O)NCc3ccccc3OC)c2N1	.	-	.	.
COc1ccc(C2CC(c3cccs3)=NN2C(=O)CSC2=NCCS2)cc1 (stereo unspecified)	-	-	-	35µM
O=c1onc(-c2ccc(Cl)cc2)n1Cc1ccc(F)cc1	-	-	18µM	.
COc1ccc([N+](=O)[O-])cc1NC(=O)C(C)OC(=O)Cc1ccc(OC)c(OC)c1 (stereo unspecified)	-	-	?	.
CCN1CCN(C(=S)NCC2CCCO2)CC1 (stereo unspecified)	-	-	-	-
CCOc1ccc(CCNC(=O)CCN2N=C(c3ccc(OC)cc3)CCC2=O)cc1OCC	-	.	-	-
COC(=O)c1ccccc1NC(=O)N1CCC(n2c(C)nc3cccnc32)CC1	-	.	-	-
Cc1ccc(NC(=O)COC(=O)c2ccccc2OCC(=O)Nc2ccc(Br)cc2)c(C)c1	.	-	.	.
COc1ccc(-c2nc3ccccc3o2)cc1NC(=O)COc1ccc(C)cc1	.	-	.	.
Cc1ccc(S(=O)(=O)N2CCN(c3nc(-c4cncs4)nc4ccccc34)CC2)cc1	.	-	.	.
O=C(Nc1ccc(F)cc1)c1cccnc1NCCc1ccccc1	-	-	13µM	-
O=C(CS(=O)(=O)c1cccc2nsnc12)N1CCN(c2cccc(C(F)(F)F)c2)CC1	-	-	20µM	-
CC(=O)NC(Cc1ccc(O)cc1)C(=O)NCC(N)C(=O)c1ccccc1 (stereo unspecified)	.	-	.	.
CCOC(=O)C1=C(Cc2ccc(OC)cc2)C(=O)c2ccccc2C1=O	-	-	12.6µM	-
Brc1ccc(CSc2nnc(-c3ccccn3)n2Cc2ccco2)cc1	-	-	-	-
CCOC(=O)c1ccc(NCCOC)c([N+](=O)[O-])c1	-	-	?	-
Cc1cc(C)cc(-n2ccnc2SCC(=O)Nc2cccc3ccccc23)c1	-	-	20µM	-
CCC(C)c1ccc(NC(=S)NCCn2cc(Cl)cn2)cc1 (stereo unspecified)	-	-	-	-
NNC(=O)c1ccc(C(=O)N(c2ccccc2)c2ccccc2)cc1	.	-	.	.
CCOCc1nnc(NC(=O)c2cc(Cl)ccc2OC)s1	-	-	13µM	-
SMILES	Abeta yeast res	aSyn yeast inh	TDP43 rescue	FUS yeast rescue
CCCCCc1nc2c(=O)n(C)c3ccccc3c2o1	-	-	?	-
Cc1ccc(C)c(S(=O)(=O)N2CCN(C(=O)Cc3sc(C)nc3-c3ccc(F)cc3)CC2)c1	-	15.8µM	-	.
O=C(Nc1ccc(Br)cn1)c1cnn2c1NC(=C1CC1)C=C2C(F)F	.	-	.	.
CC(OC(=O)c1ccccc1O)C(=O)Nc1ccc(Cl)cn1 (stereo unspecified)	-	-	-	-
ONC(=Nc1ccccc1)c1ccc(Cl)cc1	-	-	13µM	-
COc1ccc(C/C(N)=N/OC(=O)c2cccs2)cc1	-	-	16µM	-
CCOc1ccccc1NC(=S)NC(=O)C1CCCCC1	7.08µM	-	-	-
CN(C)C(=O)COc1ccccc1C(=O)OCC(=O)N(CCC#N)c1ccccc1	.	-	.	.
Cc1cccc(N2CCN(C(=O)COc3ccc4ccc(=O)oc4c3)CC2)c1C	-	-	?	-
NCC(c1ccccc1)c1c[nH]c2ccccc12 (stereo unspecified)	-	-	-[1.82 µM]	-
Cc1c(Cl)cccc1-n1c(CCC(=O)O)ccc1-c1cccs1	-	.	?	?
CCNC(=O)N1c2ccc(OC)cc2C(C)=CC1(C)C	-	-	12.6µM	-
Cc1ccc(-c2nc3cnccn3c2Nc2ccccc2)o1	-	20µM	35µM	-
O=C1CC(c2ccc3c(c2)OCCO3)Oc2ccccc21 (stereo unspecified)	-	-	14.1µM	-
CCc1ccc(-c2cc(C)no2)cc1S(=O)(=O)Nc1ccc(Cl)cc1	-	.	22µM	?
CCN1CCN(C(=O)c2ccc3c(c2)c(C)c(C)n3Cc2ccccc2)CC1	-	-	-	-
CCCCN1C(=S)NC[C@@H]1Cc1cccc2ccccc12	-	-	?	?
Clc1cccc(CNc2ccn3nc(-c4cccs4)cc3n2)c1	?	?	17.8µM	-
CCCCOc1c(Cl)cc(C(=O)N(Cc2ccc(C)o2)C2CCS(=O)(=O)C2)cc1Cl (stereo unspecified)	-	.	?	?
Nc1cccnc1Sc1cccc(Cl)c1	-	-	17.8µM	-
Cc1cc(NC(=O)c2ccc(F)cc2)n(-c2ccccn2)n1	-	-	15.8µM	-
O=c1c2cc3cc(Cl)ccc3nc2ncn1N1CCCCC1	.	.	.	-
Cc1cc(SCC(=O)OCC(=O)NCC2CCCO2)c(C)cc1Br (stereo unspecified)	-	-	25µM	-
CC1=NNC(=O)/C1=C\c1cn(-c2ccccc2)nc1-c1ccc(F)cc1	-	-	11.2µM	?
CC(C)[C@@H]1CC[C@@H](C)C[C@@H]1P(=O)(c1ccccc1)c1ccccc1	.	-	.	.
O=C(NCc1ccccc1)c1ccc2oc(=O)n(Cc3ccccc3)c2c1	-	.	22.4µM	-
Cc1ccc(-c2nnc(SC(C)C(=O)NCc3ccco3)n2C)cc1 (stereo unspecified)	.	-	.	.
CCCOc1ccc(Oc2nc(NCC(C)C)nc(N(C)C)n2)nn1	-	.	-	-
C[C@H](CO)N1C[C@H](C)[C@H](CN(C)S(=O)(=O)c2ccccc2)Oc2ccc(NC(=O)NC3CCCCC3)cc2CC1=O	-	-	-	22µM

High-throughput results (PubChem)
